# Targets with a hit are over-represented here; the source holds about 7,900 in all. About 0.6% of all pairs of compound and target were hits. A number with no mark means an inactive call.
# Experiments:
# Test in all cases: log2 fold change, soluble protein after heating vs DMSO (PISA); higher = thermal stabilisation; K562 cells, 10 uM, 30 min; active = over 0.2 and 3.5 SD of the protein, either way, in both replicates (recomputed)
# [1] = compound: Cc1ccc(NC(=O)c2ccc(CN3CC[C@H](N(C)C)C3)c(C(F)(F)F)c2)cc1Nc1nccc(-c2cncnc2)n1 [bafetinib]
# Summary of the method: (§1)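 Soluble protein was quantified by TMTpro 16plex LC-MS/MS after channel sums were equalised. It was obtained as the supernatant after 21,000xg for 90 min from pooled aliquots of K562 cells (2×10^6 cells/mL, 10 μM compound, 30 min) heated for 3 min across 48°C-58°C and extracted in PBS with 0.5% NP-40 at 4°C. Thermal stability values are relative to control samples and come from duplicates. They are given as log2 fold changes.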
# [2] = compound: Cc1cccc(CC(=O)N2CCc3c2ccc(-c2cn(C)c4ncnc(N)c24)c3F)n1
# Summary of the method: as §1
# [3] = compound: Cc1nc(Nc2ncc(C(=O)Nc3c(C)cccc3Cl)s2)cc(N2CCN(CCO)CC2)n1 [dasatinib]
# Summary of the method: as §1
# [4] = compound: Cn1cc(-c2ccc3c(c2)CCN3C(=O)Cc2cccc(C(F)(F)F)c2)c2c(N)ncnc21
# Summary of the method: as §1
# [5] = compound: Cn1cc(-c2ccc3nnc(C(F)(F)c4ccc5ncccc5c4)n3n2)cn1
# Summary of the method: as §1
# [6] = compound: Cn1cncc1[C@@](N)(c1ccc(Cl)cc1)c1ccc2c(c1)c(-c1cccc(Cl)c1)cc(=O)n2C [tipifarnib]
# Summary of the method: as §1
# [7] = compound: FC(F)(F)c1ccc(/C=C/c2nc(COc3ccc(CCCCn4ccnn4)cc3)co2)cc1 [mubritinib]
# Summary of the method: as §1
# [8] = compound: NC(=O)c1cnc(N[C@@H]2CCCC[C@@H]2N)nc1Nc1cccc(-n2nccn2)c1
# Summary of the method: as §1
# [9] = compound: NC1(c2ccc(-c3nc4ccn5c(=O)[nH]nc5c4cc3-c3ccccc3)cc2)CCC1
# Summary of the method: as §1
# [10] = compound: NCC(=O)Nc1ccc(-n2nc(C(F)(F)F)cc2-c2ccc3c(ccc4ccccc43)c2)cc1
# Summary of the method: as §1
# [11] = compound: O=C(CCCCCCC(=O)Nc1ccccc1)NO [vorinostat]
# Summary of the method: as §1
# [12] = compound: O=C(CCCCCCNC(=O)c1cnc(N(c2ccccc2)c2ccccc2Cl)nc1)NO [citarinostat]
# Summary of the method: as §1
# [13] = compound: O=C(O)c1ccc2c(c1)nc(Nc1cccc(Cl)c1)c1ccncc12 [silmitasertib]
# Summary of the method: as §1
# [14] = compound: c1cc(OCCN2CCCCC2)cc(-c2n[nH]c3ccc(-c4nnc[nH]4)cc23)c1
# Summary of the method: as §1
# [15] = compound: Cc1cn(-c2cc(NC(=O)c3ccc(C)c(Nc4nccc(-c5cccnc5)n4)c3)cc(C(F)(F)F)c2)cn1 [nilotinib]
# Summary of the method: as §1
# [16] = compound: Cc1nc(Nc2n[nH]c3c2CN(C(=O)N[C@H](CN(C)C)c2ccccc2)C3(C)C)c2sccc2n1
# Summary of the method: as §1
# [17] = compound: Cc1ncc(-c2ccnc(Nc3ccc(S(C)(=O)=O)cc3)n2)n1C(C)C
# Summary of the method: as §1
# [18] = compound: NC(=O)Nc1cc(-c2cccc(F)c2)sc1C(=O)N[C@H]1CCCNC1
# Summary of the method: as §1
# [19] = compound: Nc1ccccc1NC(=O)c1ccc(CNC(=O)OCc2cccnc2)cc1 [entinostat]
# Summary of the method: as §1
# [20] = compound: O=C1NC(=O)C(c2cnc3ccccn23)=C1c1cn2c3c(cc(F)cc13)CN(C(=O)N1CCCCC1)CC2
# Summary of the method: as §1
# UniProt Q14CW9, sequence (Q14CW9 whole entry, looked up): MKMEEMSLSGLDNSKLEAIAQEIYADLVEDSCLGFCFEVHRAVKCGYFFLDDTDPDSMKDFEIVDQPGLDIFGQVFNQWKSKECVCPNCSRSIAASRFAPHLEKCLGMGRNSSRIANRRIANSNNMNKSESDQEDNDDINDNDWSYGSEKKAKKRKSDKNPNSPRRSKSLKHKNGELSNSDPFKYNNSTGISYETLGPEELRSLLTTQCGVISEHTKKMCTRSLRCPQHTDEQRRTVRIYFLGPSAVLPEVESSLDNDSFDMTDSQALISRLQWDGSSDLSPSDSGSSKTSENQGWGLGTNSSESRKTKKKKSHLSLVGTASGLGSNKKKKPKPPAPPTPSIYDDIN
# UniProt P05091, sequence (P05091 whole entry, looked up): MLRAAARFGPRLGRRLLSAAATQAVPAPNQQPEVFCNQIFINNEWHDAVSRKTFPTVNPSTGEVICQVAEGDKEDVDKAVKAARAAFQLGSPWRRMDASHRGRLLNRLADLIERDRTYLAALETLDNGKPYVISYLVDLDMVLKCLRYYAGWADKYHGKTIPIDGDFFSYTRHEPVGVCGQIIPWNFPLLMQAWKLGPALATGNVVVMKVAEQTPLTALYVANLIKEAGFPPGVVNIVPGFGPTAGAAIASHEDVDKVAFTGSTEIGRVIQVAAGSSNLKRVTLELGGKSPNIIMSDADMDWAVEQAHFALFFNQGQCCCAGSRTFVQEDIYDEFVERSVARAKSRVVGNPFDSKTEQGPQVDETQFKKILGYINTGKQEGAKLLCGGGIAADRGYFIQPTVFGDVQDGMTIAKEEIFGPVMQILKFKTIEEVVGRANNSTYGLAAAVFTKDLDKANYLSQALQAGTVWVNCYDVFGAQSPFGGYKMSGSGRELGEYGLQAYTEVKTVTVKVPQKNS
# UniProt Q99758, sequence (Q99758 whole entry, looked up): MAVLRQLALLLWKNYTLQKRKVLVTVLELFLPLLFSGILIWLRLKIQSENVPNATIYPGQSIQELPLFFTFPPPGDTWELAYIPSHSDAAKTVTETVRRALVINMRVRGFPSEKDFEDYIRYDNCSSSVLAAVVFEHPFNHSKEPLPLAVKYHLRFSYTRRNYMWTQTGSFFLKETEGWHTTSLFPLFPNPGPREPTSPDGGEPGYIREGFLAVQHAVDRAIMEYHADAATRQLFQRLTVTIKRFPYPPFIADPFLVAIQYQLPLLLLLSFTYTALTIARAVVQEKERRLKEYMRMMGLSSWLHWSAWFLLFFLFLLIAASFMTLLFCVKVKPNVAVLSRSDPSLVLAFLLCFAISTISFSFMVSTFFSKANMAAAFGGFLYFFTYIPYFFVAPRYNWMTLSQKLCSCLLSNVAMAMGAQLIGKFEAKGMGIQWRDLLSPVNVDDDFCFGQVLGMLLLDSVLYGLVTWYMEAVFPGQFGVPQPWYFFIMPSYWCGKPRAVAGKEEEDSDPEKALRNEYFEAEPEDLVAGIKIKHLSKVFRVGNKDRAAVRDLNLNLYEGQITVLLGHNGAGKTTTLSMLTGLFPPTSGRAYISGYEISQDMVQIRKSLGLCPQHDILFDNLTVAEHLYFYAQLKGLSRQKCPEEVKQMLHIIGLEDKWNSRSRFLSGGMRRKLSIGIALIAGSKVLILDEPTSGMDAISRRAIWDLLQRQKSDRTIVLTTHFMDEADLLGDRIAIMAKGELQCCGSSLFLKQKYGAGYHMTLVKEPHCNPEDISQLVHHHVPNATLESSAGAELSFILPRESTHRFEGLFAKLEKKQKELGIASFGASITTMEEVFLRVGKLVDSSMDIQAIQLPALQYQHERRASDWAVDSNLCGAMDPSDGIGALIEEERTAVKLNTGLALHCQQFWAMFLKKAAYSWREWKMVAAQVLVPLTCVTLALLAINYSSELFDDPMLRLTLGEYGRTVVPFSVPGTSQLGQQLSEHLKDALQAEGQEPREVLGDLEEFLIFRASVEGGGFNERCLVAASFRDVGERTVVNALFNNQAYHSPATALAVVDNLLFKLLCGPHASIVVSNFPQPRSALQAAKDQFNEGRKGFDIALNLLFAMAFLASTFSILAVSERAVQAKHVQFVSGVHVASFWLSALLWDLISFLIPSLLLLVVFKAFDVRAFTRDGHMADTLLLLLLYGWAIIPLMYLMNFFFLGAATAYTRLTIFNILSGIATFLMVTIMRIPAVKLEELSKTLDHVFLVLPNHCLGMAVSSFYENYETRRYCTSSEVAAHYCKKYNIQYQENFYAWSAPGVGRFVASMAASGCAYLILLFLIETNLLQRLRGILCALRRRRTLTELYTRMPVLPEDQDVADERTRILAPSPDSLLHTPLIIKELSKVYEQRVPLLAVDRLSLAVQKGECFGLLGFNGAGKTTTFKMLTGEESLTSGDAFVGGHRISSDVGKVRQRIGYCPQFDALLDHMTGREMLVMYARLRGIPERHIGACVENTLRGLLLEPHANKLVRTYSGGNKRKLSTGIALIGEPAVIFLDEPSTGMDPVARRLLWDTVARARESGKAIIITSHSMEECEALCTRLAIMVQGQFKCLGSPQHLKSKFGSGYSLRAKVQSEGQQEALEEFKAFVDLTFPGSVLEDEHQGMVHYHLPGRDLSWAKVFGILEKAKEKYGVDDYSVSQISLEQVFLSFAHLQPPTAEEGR
# UniProt Q9HCU9, sequence (Q9HCU9 whole entry, looked up): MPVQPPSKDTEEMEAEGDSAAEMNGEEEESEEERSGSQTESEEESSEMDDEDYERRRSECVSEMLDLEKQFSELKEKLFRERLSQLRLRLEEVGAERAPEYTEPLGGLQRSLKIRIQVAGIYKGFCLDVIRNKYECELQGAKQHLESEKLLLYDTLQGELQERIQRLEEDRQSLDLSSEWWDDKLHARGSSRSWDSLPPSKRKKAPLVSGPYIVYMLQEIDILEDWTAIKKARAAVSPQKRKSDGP
# UniProt Q96P47, sequence (Q96P47 whole entry, looked up): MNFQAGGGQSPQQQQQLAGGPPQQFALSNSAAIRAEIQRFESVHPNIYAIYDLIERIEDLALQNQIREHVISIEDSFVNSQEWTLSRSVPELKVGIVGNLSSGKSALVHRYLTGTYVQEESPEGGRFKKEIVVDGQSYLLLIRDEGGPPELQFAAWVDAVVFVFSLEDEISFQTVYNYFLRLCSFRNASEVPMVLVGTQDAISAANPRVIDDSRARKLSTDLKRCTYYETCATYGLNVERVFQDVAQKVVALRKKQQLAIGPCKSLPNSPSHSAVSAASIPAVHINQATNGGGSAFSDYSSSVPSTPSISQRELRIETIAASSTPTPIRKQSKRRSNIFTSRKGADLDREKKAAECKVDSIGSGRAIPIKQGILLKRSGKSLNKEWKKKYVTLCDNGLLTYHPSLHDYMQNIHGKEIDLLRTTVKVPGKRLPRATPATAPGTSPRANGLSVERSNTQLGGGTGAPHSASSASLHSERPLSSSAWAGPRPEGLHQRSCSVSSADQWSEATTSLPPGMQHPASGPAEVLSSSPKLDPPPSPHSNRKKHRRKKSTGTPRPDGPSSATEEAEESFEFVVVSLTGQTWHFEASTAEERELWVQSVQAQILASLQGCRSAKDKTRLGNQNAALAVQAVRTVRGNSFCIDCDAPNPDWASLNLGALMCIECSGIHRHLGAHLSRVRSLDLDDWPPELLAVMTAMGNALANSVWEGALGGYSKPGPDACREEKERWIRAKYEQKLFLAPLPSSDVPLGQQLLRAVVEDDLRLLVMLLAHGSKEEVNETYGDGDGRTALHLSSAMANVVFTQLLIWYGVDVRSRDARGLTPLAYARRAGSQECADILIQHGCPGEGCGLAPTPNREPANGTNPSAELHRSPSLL
# UniProt O14727, sequence (O14727 whole entry, looked up): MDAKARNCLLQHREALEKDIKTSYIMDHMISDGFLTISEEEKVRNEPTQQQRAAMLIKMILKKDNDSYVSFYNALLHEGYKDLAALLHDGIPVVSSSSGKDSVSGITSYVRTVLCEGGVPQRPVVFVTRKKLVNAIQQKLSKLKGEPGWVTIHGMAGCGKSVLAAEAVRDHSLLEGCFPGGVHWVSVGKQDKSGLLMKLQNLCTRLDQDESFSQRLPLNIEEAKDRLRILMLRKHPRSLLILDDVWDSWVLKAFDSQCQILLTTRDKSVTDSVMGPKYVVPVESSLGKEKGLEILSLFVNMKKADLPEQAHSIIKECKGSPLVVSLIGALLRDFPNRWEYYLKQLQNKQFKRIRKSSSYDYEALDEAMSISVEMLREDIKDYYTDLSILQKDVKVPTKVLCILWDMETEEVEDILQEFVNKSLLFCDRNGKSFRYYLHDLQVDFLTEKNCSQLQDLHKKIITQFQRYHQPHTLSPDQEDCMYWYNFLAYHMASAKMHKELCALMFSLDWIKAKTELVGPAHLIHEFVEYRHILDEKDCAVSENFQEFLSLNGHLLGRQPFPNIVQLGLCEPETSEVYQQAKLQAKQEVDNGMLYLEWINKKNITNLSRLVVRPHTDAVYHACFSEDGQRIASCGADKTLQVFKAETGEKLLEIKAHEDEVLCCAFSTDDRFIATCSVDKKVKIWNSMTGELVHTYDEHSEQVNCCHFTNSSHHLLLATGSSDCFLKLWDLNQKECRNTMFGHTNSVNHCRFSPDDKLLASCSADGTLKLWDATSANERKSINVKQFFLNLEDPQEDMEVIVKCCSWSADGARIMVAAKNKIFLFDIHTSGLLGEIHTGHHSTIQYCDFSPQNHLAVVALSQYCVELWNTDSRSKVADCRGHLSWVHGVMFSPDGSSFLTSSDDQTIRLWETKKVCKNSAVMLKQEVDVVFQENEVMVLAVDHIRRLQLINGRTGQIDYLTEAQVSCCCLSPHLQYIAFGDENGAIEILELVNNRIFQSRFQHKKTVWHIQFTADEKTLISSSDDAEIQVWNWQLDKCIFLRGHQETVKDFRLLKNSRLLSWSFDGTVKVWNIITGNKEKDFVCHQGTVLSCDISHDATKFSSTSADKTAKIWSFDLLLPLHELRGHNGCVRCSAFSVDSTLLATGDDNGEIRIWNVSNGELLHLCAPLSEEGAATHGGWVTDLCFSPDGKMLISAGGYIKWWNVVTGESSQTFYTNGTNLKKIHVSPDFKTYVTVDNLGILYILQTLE
Target,log2 fold change [1],log2 fold change [2],log2 fold change [3],log2 fold change [4],log2 fold change [5],log2 fold change [6],log2 fold change [7],log2 fold change [8],log2 fold change [9],log2 fold change [10],log2 fold change [11],log2 fold change [12],log2 fold change [13],log2 fold change [14],log2 fold change [15],log2 fold change [16],log2 fold change [17],log2 fold change [18],log2 fold change [19],log2 fold change [20]
AUH (UniProt Q13825),-0.102,0.024,0.145,-0.072,0.007,-0.011,0.048,0.011,-0.023,0.103,0.018,-0.103,-0.061,0.003,,,,,,
AP2M1 (UniProt C9JTK4),-0.174,,0.029,-0.17,,,0.08,-0.149,-0.111,-0.261,,-0.132,0.116,0.024,-0.02,0.212,-0.161,-0.07,0.043,-0.267
ATXN7L3 isoform 2 (UniProt Q14CW9),-0.123,,,,0.03,,0.086,0.033,0.207,,,-0.087,-0.373,0.051,0.024,0.043,-0.054,0.182,-0.346,
BRMS1 (UniProt Q9HCU9),,0.029,0.035,,,,0.179,0.15,0.121,,-0.053,-0.097,-0.042,-0.178,,,,,,-0.033
ARMC8 isoform 6 (UniProt Q8IUR7),-0.012,,,,,,,-0.023,,0.025,,,,,-0.034,-0.079,-0.052,,,
AGAP3 isoform 4 (UniProt Q96P47),-0.144,,,-0.077,-0.082,-0.012,-0.156,-0.128,-0.001,,,-0.063,-0.019,-0.18,0.138,-0.016,-0.049,0.034,0.021,0.127
AFDN isoform 1 (UniProt P55196),-0.053,-0.077,-0.152,-0.027,0.07,,0.031,0.048,-0.043,-0.031,-0.033,0.079,0.002,-0.141,,,,-0.016,0.047,-0.054
ALKBH4 (UniProt Q9NXW9),0.038,0.087,0,-0.022,0.017,-0.001,-0.122,-0.051,-0.427 (active),0.097,-0.031,0.079,0.165,-0.014,,,,-0.009,-0.058,0
BRD8 isoform 2 (UniProt Q9H0E9),-0.057,0.064,-0.136,-0.022,-0.038,-0.038,,-0.205,,-0.13,-0.092,-0.019,,-0.09,,,,-0.016,0.039,0.102
AARSD1 (UniProt Q9BTE6),0.142,,-0.606,0.121,,-0.19,0.066,-0.066,-0.048,,,0.144,0.137,0.066,0.029,-0.078,-0.012,,,
AZI2 (UniProt Q9H6S1),-0.049,,,,0.105,,,,,-0.152,,-0.014,,-0.028,0.179,0.481,0.099,-0.094,0.041,
BRAF (UniProt P15056),0.067,0.019,,0.03,0.01,-0.034,-0.059,-0.079,,-0.046,0.012,-0.002,0.024,-0.067,,-0.099,-0.014,-0.102,0.009,-0.007
BAP18 isoform 3 (UniProt Q8IXM2),,-0.182,,,,,0.117,,-0.042,,0.192,,-0.119,,,,,,,
AIF1 (UniProt P55008),0.035,,,,0.153,0.051,,0.004,,0.021,,,,,,,,0.04,-0.105,0.068
APAF1 (UniProt O14727),,0.042,-0.121,-0.122,-0.016,-0.152,-0.032,0.033,-0.116,-0.104,0.048,0.093,-0.116,-0.016,-0.058,-0.015,-0.268,0.016,0.031,-0.062
APOBEC3G (UniProt Q9HC16),-0.016,,0.075,,-0.042,-0.012,0.03,0.149,0.061,-0.027,,0.125,0.116,-0.013,0.028,0.079,0.028,0.046,0.026,0.202
ALDH2 isoform 2 (UniProt P05091),-0.029,-0.124,,,0.244,0.015,,-0.389,,-0.351,0.083,-0.055,,-0.36,,,,-0.345,-0.14,0.051
BRD2 isoform 2 (UniProt P25440),0.136,0.476,-0.32,0.11,,-0.171,,-0.209,,-0.112,-0.214,,,,,,,-0.01,-0.159,
ARHGAP4 isoform 2 (UniProt P98171),0.709 (active),,-0.097,-0.06,-0.046,0.161,-0.164,-0.079,0.021,-0.036,,0.047,-0.043,-0.097,-0.137,0.436,-0.174,0.197,0.081,
ABCA3 (UniProt Q99758),0.164,-0.053,-0.027,-0.022,0.019,0.058,,-0.001,,-0.196,0.02,0.021,,0,,,,0.021,-0.064,0.134
BDH2 (UniProt Q9BUT1),0.114,0.069,0.031,0.063,-0.032,0.017,0.274,-0.086,-0.042,0.009,-0.03,,0.076,,,,,-0.091,0.025,
ADD1 isoform 4 (UniProt P35611),-0.034,0.033,,0.114,,,,,,,0.05,,,,,,,,,0.027
ADD2 isoform 9 (UniProt P35612),0.021,,,,-0.002,0.149,-0.125,,-1.2 (active),,,,-0.225,,,,,0,-0.052,

# — the supplement of paper PMC10849652
